# In PubChem BioAssay (EPA / NIEHS):
# Records with an inconclusive call do not appear. Activity calls are given as the source filed them. The calls were made as follows, unless noted: active = hit-call score of the fitted dose curve at least 0.9, where 1 is the maximum; inactive = score below 0.9.
# Assays:
# [1] = ATG_TAL_CIS: Attagene CIS-FACTORIAL HepG2 Assay for human TAL Basal Promoter (AID 2282966); conditions: HepG2 Attagene cis-factorial TAL promoter reporter; actives raise or lower the signal;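 also: background control endpoint measuring basal TAL promoter reporter mRNA not a specific factor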
# Procedure, shortened: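 Fluorescence of labelled reporter cDNA fragments, resolved by capillary electrophoresis, gave the readout. Human HepG2 liver cells carried transiently transfected cis-element reporter units and were treated for 24 hours; activity was fitted bidirectionally against DMSO.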
# [2] = ATG_TGFb_CIS: Attagene CIS-FACTORIAL HepG2 Assay for human Transforming Growth Factor (TGF) (AID 2282967); conditions: HepG2 Attagene CIS TGFb reporter, mRNA transcription; actives raise or lower the signal
# Procedure, shortened: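 Multiplexed cis-reporter HepG2 system, 24 h treatment; mRNA induction read by fluorescence after RT-PCR and CE; DMSO negative control, bidirectional curve fitting.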
# [3] = ATG_VDRE_CIS: Attagene CIS-FACTORIAL HepG2 Assay for human Vitamin D Receptor Element (VDRE) (AID 2282968); conditions: HepG2 VDRE cis-reporter transcription, actives raise or lower the signal
# Procedure, shortened: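 RT-PCR/CE readout of reporter mRNA; HepG2, transient transfection, 24 h dosing; DMSO baseline; bidirectional analysis.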
# [4] = target: X-box-binding protein 1 (Homo sapiens) (UniProt P17861); test: ATG_Xbp1_CIS: Attagene CIS-FACTORIAL HepG2 Assay for human X-box Binding Protein 1 (XBP1) (AID 2282972); conditions: HepG2 XBP1 cis-element reporter, Attagene multiplex; actives raise or lower the signal
# Procedure, shortened: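 Fluorescence-labelled cDNA fragments from reporter transcripts, separated by capillary electrophoresis, give the signal. Source: HepG2 cells transfected with promoter-driven reporter units, harvested 24 h post-dose. DMSO served as reference for bidirectional curve fitting.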
# [5] = ATG_GAL4_TRANS: Attagene TRANS-FACTORIAL HepG2 Assay for GAL4 (Internal Marker) (AID 2282976; active = hit-call score of the fitted dose curve at least 0.9, where 1 is the maximum); conditions: HepG2 Attagene TRANS GAL4 internal marker reporter
# Procedure, shortened: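 First, HepG2 cells were transfected with reporter units under GAL4-UAS control. Next, they were treated with chemical for 24 h. Finally, RNA was reverse-transcribed, PCR-amplified, FAM-labelled and resolved by capillary electrophoresis, with induction scored against DMSO.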
# [6] = target: Nuclear receptor subfamily 1 group I member 3 (Homo sapiens) (UniProt Q14994); test: ATG_CAR_TRANS: Attagene TRANS-FACTORIAL HepG2 Assay for human Constitutive Androstane Receptor (CAR) (AID 2282969; active = hit-call score of the fitted dose curve at least 0.9, where 1 is the maximum;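 also: activators raise reporter mRNA above DMSO so AC50 marks induction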); conditions: HepG2 Attagene TRANS-FACTORIAL CAR reporter
# Procedure, shortened: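 HepG2 cells transiently transfected with multiplexed GAL4-UAS reporter units expressing chimeric NR-Gal4 proteins; compound exposure 24 h. Reporter mRNA measured by RT-PCR, 6-FAM labelling, HpaI digestion and capillary electrophoresis; gain-of-signal fitted against DMSO baseline.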
# [7] = target: Estrogen receptor (Homo sapiens) (UniProt P03372); test: ATG_ERa_TRANS: Attagene TRANS-FACTORIAL HepG2 Assay for human Estrogen Receptor alpha (ERa) (AID 2282970; active = hit-call score of the fitted dose curve at least 0.9, where 1 is the maximum); conditions: HepG2 Attagene TRANS ERa GAL4 reporter, mRNA
# Procedure, shortened: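 Human liver HepG2, transient transfection of multiple GAL4-UAS reporter units; TRANS format (exogenous NR-Gal4 chimera). 24 h dosing. Readout: reporter mRNA, RT-PCR, 6-FAM primer extension, HpaI digest, capillary electrophoresis. Positive direction vs DMSO.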
# [8] = target: Steroid hormone receptor ERR1 (Homo sapiens) (UniProt P11474); test: ATG_ERRa_TRANS: Attagene TRANS-FACTORIAL HepG2 Assay for human Estrogen-Related Receptor alpha (ERRa) (AID 2282971; active = hit-call score of the fitted dose curve at least 0.9, where 1 is the maximum); conditions: HepG2 Attagene TRANS reporter, ERRa transactivation
# Procedure, shortened: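 Reporter transcript induction was quantified by RT-PCR and capillary electrophoresis of FAM-labelled, HpaI-cut products after 24 h treatment of HepG2 cells carrying transiently transfected GAL4-UAS reporter units and an exogenous ERRa-Gal4 fusion; activity scored as increase over DMSO.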
# [9] = ATG_M_19_TRANS: Attagene TRANS-FACTORIAL HepG2 Assay for M19 Transcription Factor (Internal Marker) (AID 2282974; active = hit-call score of the fitted dose curve at least 0.9, where 1 is the maximum); conditions: HepG2 Attagene TRANS-FACTORIAL M19 internal marker reporter
# Procedure, shortened: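 Transfected HepG2 (GAL4-UAS MRTUs), 24 h compound, TriZol RNA, DNase-treated RT, reporter PCR, FAM label, HpaI digest, CE fluorescence; gain vs DMSO.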
# [10] = target: Estrogen-related receptor gamma (Homo sapiens) (UniProt P62508); test: ATG_ERRg_TRANS: Attagene TRANS-FACTORIAL HepG2 Assay for human Estrogen-Related Receptor gamma (ERRg) (AID 2282977; active = hit-call score of the fitted dose curve at least 0.9, where 1 is the maximum;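 also: hits increase reporter signal over DMSO so potencies reflect activators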); conditions: HepG2 Attagene TRANS reporter, ERRg transactivation
# Procedure, shortened: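 Transfect HepG2 with multiple GAL4-UAS reporter transcription units; dose chemicals 24 h; isolate RNA, reverse-transcribe with oligo(dT), PCR-amplify, label with 6-FAM, digest with HpaI; size fragments by capillary electrophoresis. DMSO serves as negative control.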
# Estrogen receptor (Homo sapiens), sequence (P03372 whole entry, looked up, the tested form may be a part): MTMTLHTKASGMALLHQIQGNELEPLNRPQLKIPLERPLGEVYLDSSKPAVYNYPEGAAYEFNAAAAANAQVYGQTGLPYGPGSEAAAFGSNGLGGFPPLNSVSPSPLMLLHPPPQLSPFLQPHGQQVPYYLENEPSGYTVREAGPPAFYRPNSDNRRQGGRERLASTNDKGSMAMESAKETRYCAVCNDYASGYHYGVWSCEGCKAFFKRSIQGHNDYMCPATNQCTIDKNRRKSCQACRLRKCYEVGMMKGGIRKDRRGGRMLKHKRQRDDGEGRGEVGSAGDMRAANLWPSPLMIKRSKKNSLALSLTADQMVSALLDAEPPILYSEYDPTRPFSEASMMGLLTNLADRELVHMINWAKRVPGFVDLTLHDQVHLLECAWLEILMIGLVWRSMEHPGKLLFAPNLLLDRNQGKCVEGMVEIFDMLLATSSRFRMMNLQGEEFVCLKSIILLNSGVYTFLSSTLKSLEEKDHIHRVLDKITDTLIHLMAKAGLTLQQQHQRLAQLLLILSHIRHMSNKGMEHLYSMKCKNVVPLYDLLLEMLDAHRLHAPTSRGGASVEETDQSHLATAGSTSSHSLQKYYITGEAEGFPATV
# Nuclear receptor subfamily 1 group I member 3 (Homo sapiens), sequence (Q14994 whole entry, looked up, the tested form may be a part): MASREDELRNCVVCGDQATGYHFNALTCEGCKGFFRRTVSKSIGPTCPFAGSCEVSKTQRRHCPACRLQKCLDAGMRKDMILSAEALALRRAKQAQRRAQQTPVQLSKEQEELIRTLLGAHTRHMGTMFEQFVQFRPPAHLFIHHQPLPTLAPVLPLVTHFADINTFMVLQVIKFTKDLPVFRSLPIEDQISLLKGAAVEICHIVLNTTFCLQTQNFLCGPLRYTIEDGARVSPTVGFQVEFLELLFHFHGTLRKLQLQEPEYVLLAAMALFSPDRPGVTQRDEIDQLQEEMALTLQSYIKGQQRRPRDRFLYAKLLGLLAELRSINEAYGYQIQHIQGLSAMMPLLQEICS
# Estrogen-related receptor gamma (Homo sapiens), sequence (P62508 whole entry, looked up, the tested form may be a part): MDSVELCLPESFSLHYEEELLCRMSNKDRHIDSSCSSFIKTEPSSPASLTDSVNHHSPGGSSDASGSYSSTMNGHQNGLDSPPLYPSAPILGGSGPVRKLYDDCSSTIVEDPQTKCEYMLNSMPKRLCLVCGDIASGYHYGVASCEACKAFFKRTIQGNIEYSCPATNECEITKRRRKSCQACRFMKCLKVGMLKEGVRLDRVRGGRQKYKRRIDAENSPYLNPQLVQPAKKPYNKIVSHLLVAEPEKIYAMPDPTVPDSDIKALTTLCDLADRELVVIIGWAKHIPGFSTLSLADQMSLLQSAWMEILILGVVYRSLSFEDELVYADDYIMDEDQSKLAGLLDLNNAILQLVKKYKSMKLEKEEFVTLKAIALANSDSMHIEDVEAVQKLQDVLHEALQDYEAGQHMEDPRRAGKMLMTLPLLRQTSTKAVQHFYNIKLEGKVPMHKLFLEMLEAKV
# X-box-binding protein 1 (Homo sapiens), sequence (P17861 whole entry, looked up, the tested form may be a part): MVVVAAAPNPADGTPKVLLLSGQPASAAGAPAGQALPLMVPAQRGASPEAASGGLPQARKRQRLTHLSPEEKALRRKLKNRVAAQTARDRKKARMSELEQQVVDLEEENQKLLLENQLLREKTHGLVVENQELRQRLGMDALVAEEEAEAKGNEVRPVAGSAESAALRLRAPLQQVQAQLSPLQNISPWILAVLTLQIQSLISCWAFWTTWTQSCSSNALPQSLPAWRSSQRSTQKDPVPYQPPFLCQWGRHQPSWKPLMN
# Steroid hormone receptor ERR1 (Homo sapiens), sequence (P11474 whole entry, looked up, the tested form may be a part): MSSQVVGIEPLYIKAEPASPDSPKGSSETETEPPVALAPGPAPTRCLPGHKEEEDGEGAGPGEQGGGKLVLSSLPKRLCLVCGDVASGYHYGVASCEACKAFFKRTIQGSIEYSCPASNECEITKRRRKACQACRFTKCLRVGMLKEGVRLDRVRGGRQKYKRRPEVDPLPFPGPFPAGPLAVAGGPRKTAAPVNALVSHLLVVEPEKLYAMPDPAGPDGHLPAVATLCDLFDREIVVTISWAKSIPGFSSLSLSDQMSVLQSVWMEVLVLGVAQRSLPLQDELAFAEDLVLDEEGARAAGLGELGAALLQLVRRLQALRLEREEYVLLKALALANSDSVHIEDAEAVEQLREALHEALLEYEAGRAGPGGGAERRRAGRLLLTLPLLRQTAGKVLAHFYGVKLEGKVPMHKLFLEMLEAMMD
smiles,measurement,setting,value
O=S(=O)(O)CC(O)CCl (centres undefined),outcome,[1],inactive
same,outcome,[2],inactive
same,outcome,[3],inactive
same,outcome,[4],inactive
same,outcome,[5],inactive
CCCCCCOC(=O)C(C)CC (centres undefined),outcome,[1],inactive
same,outcome,[2],inactive
same,outcome,[6],inactive
same,outcome,[7],inactive
same,outcome,[8],inactive
same,outcome,[4],inactive
same,outcome,[9],inactive
same,outcome,[5],inactive
same,outcome,[10],inactive
Cc1c(C)c([N+](=O)[O-])c(C(C)(C)C)c([N+](=O)[O-])c1C,outcome,[1],inactive
same,outcome,[2],inactive
same,outcome,[6],inactive
same,outcome,[7],inactive
same,outcome,[4],inactive
same,outcome,[9],inactive
Cc1ccccc1C,outcome,[1],inactive
same,outcome,[2],inactive
same,outcome,[3],inactive
same,outcome,[4],inactive
same,outcome,[5],inactive
same,outcome,[10],inactive
NNC(=O)c1cccc(C(=O)NN)c1,outcome,[1],inactive
same,outcome,[2],inactive
same,outcome,[3],inactive
same,outcome,[4],inactive
same,outcome,[5],inactive
CCCCCCCCCCCCCCCC[N+](C)(C)CC,outcome,[1],inactive
same,outcome,[2],inactive
same,AC50,[3],9.07 µM (active)
same,outcome,[4],inactive
same,AC50,[10],9.59 µM (active)
CC(=O)Nc1nnc(S(N)(=O)=O)s1,outcome,[1],inactive
same,outcome,[2],inactive
same,outcome,[6],inactive
same,outcome,[7],inactive
same,outcome,[4],inactive
same,outcome,[5],inactive
C=CCOCC(O)CCl (centres undefined),outcome,[1],inactive
same,outcome,[2],inactive
same,AC50,[3],34.8 µM (active)
same,outcome,[4],inactive
same,outcome,[5],inactive
O=Cc1ccc(CO)o1,outcome,[1],inactive
same,outcome,[2],inactive
same,outcome,[3],inactive
same,outcome,[4],inactive
same,outcome,[5],inactive
same,outcome,[10],inactive
C[Si](C)(CCCN)O[Si](C)(C)CCCN,outcome,[1],inactive
same,outcome,[2],inactive
same,outcome,[3],inactive
same,outcome,[4],inactive
same,outcome,[5],inactive
Clc1nc2ccccc2s1,outcome,[1],inactive
same,outcome,[2],inactive
same,outcome,[3],inactive
same,outcome,[4],inactive
same,outcome,[5],inactive
CCOc1nc(F)cc2nc(S(=O)(=O)Nc3c(Cl)cccc3C(=O)OC)nn12,outcome,[1],inactive
same,outcome,[2],inactive
same,AC50,[3],16.6 µM (active)
same,outcome,[4],inactive
same,outcome,[5],inactive
CCC(Cc1ccccc1)(C(=O)c1ccc(N2CCOCC2)cc1)N(C)C (centres undefined),AC50,[1],23.5 µM (active)
same,outcome,[2],inactive
same,AC50,[3],6.85 µM (active)
same,outcome,[9],inactive
NC(=O)c1ccccc1O,outcome,[1],inactive
same,outcome,[2],inactive
same,outcome,[3],inactive
same,outcome,[4],inactive
same,outcome,[5],inactive
C=COCCCC,outcome,[1],inactive
same,outcome,[2],inactive
same,outcome,[3],inactive
same,outcome,[4],inactive
same,outcome,[5],inactive
CCOC(=O)NNc1nncc2ccccc12,outcome,[1],inactive
same,outcome,[2],inactive
same,outcome,[3],inactive
same,outcome,[4],inactive
same,outcome,[5],inactive
CC(=O)CC(N)=O,outcome,[1],inactive
same,outcome,[2],inactive
same,outcome,[3],inactive
same,outcome,[4],inactive
same,outcome,[5],inactive
CC(C)(C)c1n[nH]c(=O)n(N)c1=O,outcome,[1],inactive
same,outcome,[2],inactive
same,outcome,[3],inactive
same,outcome,[4],inactive
same,outcome,[5],inactive
same,outcome,[10],inactive
Cc1cccc(OCCOc2cccc(C)c2)c1,outcome,[1],inactive
same,outcome,[2],inactive
same,outcome,[6],inactive
same,outcome,[7],inactive
same,outcome,[4],inactive
same,outcome,[9],inactive
CC1=NN(c2cc(S(=O)(=O)O)ccc2Cl)C(=O)C1N=Nc1ccccc1 (centres undefined),outcome,[1],inactive
same,outcome,[2],inactive
same,outcome,[3],inactive
same,outcome,[4],inactive
same,outcome,[5],inactive
C=CC(=O)OCC(Br)CBr (centres undefined),outcome,[1],inactive
same,AC50,[2],0.39 µM (active)
same,AC50,[3],26.3 µM (active)
same,outcome,[9],inactive
COC(=O)/C=C/C(C)=C\C=C\C(C)=C\C=C\C=C(C)\C=C\C=C(C)\C=C\C(=O)O,outcome,[1],inactive
same,outcome,[2],inactive
same,outcome,[3],inactive
same,outcome,[4],inactive
same,outcome,[10],inactive
CC=CC(F)(F)C(F)(F)C(F)(F)F,outcome,[1],inactive
same,outcome,[2],inactive
same,outcome,[3],inactive
same,outcome,[4],inactive
same,outcome,[5],inactive
same,outcome,[10],inactive
C=CC(=O)OCCOC1C2CCC1C1CC=CC12 (centres undefined),outcome,[1],inactive
same,outcome,[2],inactive
same,outcome,[3],inactive
same,outcome,[4],inactive
same,outcome,[5],inactive
CCC(CC)C(=O)O,outcome,[1],inactive
same,outcome,[2],inactive
same,outcome,[3],inactive
same,outcome,[5],inactive
O=C(Nc1ccccc1SSc1ccccc1NC(=O)c1ccccc1)c1ccccc1,outcome,[1],inactive
same,outcome,[2],inactive
same,outcome,[6],inactive
same,outcome,[7],inactive
same,outcome,[4],inactive
same,outcome,[9],inactive
C=C[Si](C)(C)O[Si](C)(C)C=C,outcome,[1],inactive
same,outcome,[2],inactive
same,outcome,[3],inactive
same,outcome,[5],inactive
CC(CC=O)CCCC(C)(C)O (centres undefined),outcome,[1],inactive
same,outcome,[2],inactive
same,outcome,[3],inactive
same,outcome,[4],inactive
same,outcome,[5],inactive
same,outcome,[10],inactive
O=C1OC(=O)c2cc(Oc3ccc4c(c3)C(=O)OC4=O)ccc21,outcome,[1],inactive
same,outcome,[2],inactive
same,outcome,[3],inactive
same,outcome,[4],inactive
same,outcome,[5],inactive
Cc1ccc(C2OC[C@@H]3OC(c4ccc(C)cc4)O[C@H]([C@H](O)CO)[C@@H]3O2)cc1 (some centres undefined),outcome,[1],inactive
same,outcome,[2],inactive
same,outcome,[3],inactive
same,outcome,[4],inactive
same,outcome,[5],inactive
O=[N+]([O-])c1ccc(CO)cc1,outcome,[1],inactive
same,outcome,[2],inactive
same,outcome,[3],inactive
same,outcome,[4],inactive
same,outcome,[5],inactive
CCCC(C)CCC(C)=O (centres undefined),outcome,[1],inactive
same,outcome,[2],inactive
same,outcome,[3],inactive
same,outcome,[4],inactive
same,outcome,[5],inactive
O=C(Nc1cccc(C(F)(F)F)c1)c1cc(Br)cc(Br)c1O,AC50,[1],145 µM (active)
same,outcome,[2],inactive
same,AC50,[3],2.18 µM (active)
same,AC50,[4],26.4 µM (active)
same,outcome,[5],inactive
